Measurements from PubChem BioAssay (NCATS).
“And” between values parts separate entries of the source, which are not always exact repeats. Equal entries are not always repeated. Inconclusive results are not listed. The source made the active and inactive calls. Unless noted, the call rests on the fitted dose curve; in most records, active means well fitted curve in either direction with a large enough effect (not every such curve was filed as active); inconclusive means small, poorly fitted or top-dose-only effect, or another doubt; inactive means flat fitted curve, though single readings scatter.

Legend:
[1] = Stat Signaling Pathway (AID 446);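 further: ME-180 cervical cancer cells given 40 pM IL-6 alongside compound; SIE-controlled beta-lactamase reporter measured as 460/530 nm FRET emission ratio; on the % scale 0 is the no-effect control and ±100 the full control effect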
Procedure, shortened: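 ME-180 SIE-bla cells; overnight plating; cpd + IL-6 40 pM, 5 h, 37 C; LiveBLAzer 2.5 h RT; 460/530 nm emission ratio. Normalized to 300 pM IL-6 and 125 nM JAK inhibitor controls.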

[2] = molecular target: Glucocorticoid receptor (Homo sapiens) (UniProt P04150); assay: GR-GFP Redistribution (AID 450;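 active means compounds whose dose series gives a full or clear partial fitted curve of increased nuclear translocation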; further: potency means the concentration at half of the fitted maximal effect); settings: U2OS GR-GFP nuclear translocation, laser cytometry, 2 h
Glucocorticoid receptor (Homo sapiens), sequence (P04150 whole entry, looked up, the tested form may be a part): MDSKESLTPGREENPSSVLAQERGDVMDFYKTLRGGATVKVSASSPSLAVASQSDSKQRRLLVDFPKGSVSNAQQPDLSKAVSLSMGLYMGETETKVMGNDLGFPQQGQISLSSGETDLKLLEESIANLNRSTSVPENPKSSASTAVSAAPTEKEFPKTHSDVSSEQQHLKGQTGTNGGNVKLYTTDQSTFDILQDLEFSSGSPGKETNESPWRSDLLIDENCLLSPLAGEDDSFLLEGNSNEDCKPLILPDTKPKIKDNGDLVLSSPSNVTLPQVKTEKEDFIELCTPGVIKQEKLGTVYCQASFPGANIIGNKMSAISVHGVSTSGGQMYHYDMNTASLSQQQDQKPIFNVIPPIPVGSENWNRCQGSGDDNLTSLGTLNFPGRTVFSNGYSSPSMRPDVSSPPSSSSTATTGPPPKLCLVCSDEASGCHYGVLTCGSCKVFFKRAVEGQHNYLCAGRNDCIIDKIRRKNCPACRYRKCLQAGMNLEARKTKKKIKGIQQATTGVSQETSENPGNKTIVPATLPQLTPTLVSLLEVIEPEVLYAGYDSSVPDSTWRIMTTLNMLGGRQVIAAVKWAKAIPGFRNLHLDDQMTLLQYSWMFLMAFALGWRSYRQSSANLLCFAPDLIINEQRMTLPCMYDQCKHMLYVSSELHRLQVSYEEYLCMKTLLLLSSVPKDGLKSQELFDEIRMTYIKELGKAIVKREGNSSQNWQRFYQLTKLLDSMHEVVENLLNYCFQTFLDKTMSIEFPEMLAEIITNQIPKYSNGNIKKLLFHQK

[3] = molecular target: Glucocorticoid receptor (Homo sapiens) (UniProt P04150); assay: GR-EFC Redistribution (AID 451; calls by dose curve; further: potency means the concentration at half of the fitted maximal effect); settings: CHO-K1 GR-EFC translocation, beta-gal luminescence, 2 h
Procedure, shortened: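 CHO-K1 cells stably expressing nuclear-localized β-gal enzyme acceptor and GR fused C-terminally to the enzyme donor fragment; ligand-driven nuclear translocation restores β-gal by complementation. Compounds titrated up to 46 uM final, 2 h at 37 °C; luminescence read.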

[4] = molecular target: Mitogen-activated protein kinase 10 (Mus musculus) (UniProt Q61831); assay: JNK3 AlphaScreen Assay (AID 530);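 further: kinase came from lysate of stimulated human HepG2 cells; signal reports phosphorylation of biotinylated GST-cJun 1-79 at Ser73 with 10 µM ATP; on the % scale 0 is the no-effect control and ±100 the full control effect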
Procedure, shortened: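 JNK3 came from HepG2 lysates pre-activated with IL-1beta and TNF-alpha and phosphorylated biotinylated GST-cJun (1-79) at 10 uM ATP, pH 7.6, room temperature. Compounds were titrated. AlphaScreen signal used anti-phospho-cJun (Ser73) antibody.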

[5] = Cell Viability - N2a (AID 540; active means well fitted curve in the direction sought with a large enough effect; an effect the other way counts as inactive or inconclusive;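 further: plate controls were DMSO alone for no effect and tamoxifen control for full effect; nearly all actives have a fitted effect of over 45% in size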)
Procedure, shortened: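 Mouse neuroblastoma N2a cells (1500/well) were preincubated 5 hr at 37 °C, then exposed to compounds for 40 hr at 37 °C in complete medium. Viability was read as intracellular ATP by CellTiter-Glo luminescence; AC50 from Hill fits.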

[6] = Cell Viability - NIH 3T3 (AID 541; active means well fitted curve in the direction sought with a large enough effect; an effect the other way counts as inactive or inconclusive;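 further: plate controls were DMSO alone for no effect and tamoxifen positive control for full effect; nearly all actives have a fitted effect of over 25% in size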); settings: NIH 3T3 cell viability, qHTS; activity change, negative = cytotoxicity: at 92.2 µM (top of the series)
Procedure, shortened: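 NIH 3T3 mouse embryo fibroblasts (1000 cells/well) were plated in complete medium and treated with compound for 40 hr at 37 °C. Viability was read as intracellular ATP by CellTiter-Glo luminescence; AC50 values came from Hill-equation fits of concentration-response data.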

[7] = Cell Viability - HUV-EC-C (AID 542; active means well fitted curve in the direction sought with a large enough effect; an effect the other way counts as inactive or inconclusive; further: on the % scale 0 is the no-effect control and ±100 the full control effect; nearly all actives have a fitted effect of over 35% in size)
Procedure, shortened: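 HUV-EC-C normal human vascular endothelial cells, 1000 cells/well, pre-incubated 5 hr at 37 °C, then exposed to compounds for 40 hr at 37 °C in complete medium. Viability measured as intracellular ATP by CellTiter-Glo luminescence; AC50 from Hill fits.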

[8] = Cell Viability - H-4-II-E (AID 543; active means well fitted curve in the direction sought with a large enough effect; an effect the other way counts as inactive or inconclusive; further: on the % scale 0 is the no-effect control and ±100 the full control effect; nearly all actives have a fitted effect of over 35% in size)
Procedure, shortened: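 Rat hepatoma H-4-II-E cells (1500/well) were plated, incubated 5 hr at 37 °C, then exposed to compounds for 40 hr at 37 °C. Cellular ATP was read by CellTiter-Glo luminescence; AC50 came from Hill-equation fits of concentration-response data.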

[9] = Cell Viability - SH-SY5Y (AID 544; active means well fitted curve in the direction sought with a large enough effect; an effect the other way counts as inactive or inconclusive;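 further: 0% = DMSO alone and -100% = 100 µM tamoxifen; nearly all actives have a fitted effect of over 55% in size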)
Procedure, shortened: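 Human neuroblastoma SH-SY5Y cells (1500/well) in complete medium were exposed to compounds for 40 hr at 37 °C; intracellular ATP was then quantified by CellTiter-Glo luminescence after 20 min at room temperature. AC50 came from Hill-equation concentration-response fits.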

[10] = Cell Viability - Renal Proximal Tubule (AID 545; active means well fitted curve in the direction sought with a large enough effect; an effect the other way counts as inactive or inconclusive;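 further: 0% = DMSO only and -100% = 100 µM tamoxifen; nearly all actives have a fitted effect of over 40% in size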); settings: renal proximal tubule cells viability, primary cells of rat origin; activity change, negative = cytotoxicity: at 91.7 µM (top of the series)
Procedure, shortened: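 Rat renal proximal tubule primary cells, 1000/well, exposed to compounds for 40 hr at 37 °C in complete medium; cellular ATP read by CellTiter-Glo luminescence. AC50 from concentration-response fitted with standard Hill equation.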

[11] = Cell Viability - Mesenchymal (AID 546; active means well fitted curve in the direction sought with a large enough effect; an effect the other way counts as inactive or inconclusive;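 further: cells exposed to compound for 40 hours before reading; 0% = DMSO only and -100% = 100 µM tamoxifen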); settings: mesenchymal cells viability, qHTS; activity change, negative = cytotoxicity: at 91.7 µM (top of the series)
Procedure, shortened: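 Normal human renal glomerulus-derived kidney mesenchymal cells, 1000 per well in complete medium, were treated with compounds for 40 hr at 37 °C. Viability was read as intracellular ATP by CellTiter-Glo luminescence; AC50 values came from Hill-equation fits of qHTS concentration-response data.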

[12] = molecular target: 3',5'-cyclic-AMP phosphodiesterase 4B (Homo sapiens) (UniProt Q07343); assay: qHTS Assay for Inhibitors of PDE-IV (AID 607; active means well fitted activation curve with a large enough effect in the main read-out, with a control signal flat, not every such curve was filed as active; further: % of control where 0% means no effect)
3',5'-cyclic-AMP phosphodiesterase 4B (Homo sapiens), sequence (Q07343 whole entry, looked up): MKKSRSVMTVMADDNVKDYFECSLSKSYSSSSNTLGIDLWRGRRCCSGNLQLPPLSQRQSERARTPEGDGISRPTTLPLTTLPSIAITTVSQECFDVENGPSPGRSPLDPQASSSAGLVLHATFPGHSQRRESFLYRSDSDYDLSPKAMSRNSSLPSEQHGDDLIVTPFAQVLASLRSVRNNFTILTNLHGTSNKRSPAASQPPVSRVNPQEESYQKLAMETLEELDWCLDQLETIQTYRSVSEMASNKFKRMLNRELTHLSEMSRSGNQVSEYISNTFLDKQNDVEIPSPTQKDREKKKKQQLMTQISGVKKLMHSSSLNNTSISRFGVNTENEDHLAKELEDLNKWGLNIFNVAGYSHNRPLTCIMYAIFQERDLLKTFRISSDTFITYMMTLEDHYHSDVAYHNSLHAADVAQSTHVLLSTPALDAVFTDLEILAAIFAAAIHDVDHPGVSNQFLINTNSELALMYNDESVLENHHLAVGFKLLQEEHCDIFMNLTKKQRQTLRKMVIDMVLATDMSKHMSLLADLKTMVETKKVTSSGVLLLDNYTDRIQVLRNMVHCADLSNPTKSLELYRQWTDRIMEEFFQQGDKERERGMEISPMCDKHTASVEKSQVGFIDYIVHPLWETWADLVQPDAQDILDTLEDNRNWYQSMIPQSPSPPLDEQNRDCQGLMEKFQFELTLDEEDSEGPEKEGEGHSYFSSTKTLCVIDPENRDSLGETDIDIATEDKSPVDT
Procedure, shortened: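 ACTOne HEK293 cells carry a modified cAMP-gated CNG channel and express endogenous PDE4; plated 1000 cells/well, compounds up to 22.9 uM final. Membrane-potential dye fluorescence (ex 535/em 590) was read; parental cells received 10 uM forskolin + 100 uM RO 20-1724.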

[13] = Cellular Toxicity (caspase-3) HepG2 (AID 654; active means well fitted curve in the direction sought with a large enough effect; an effect the other way counts as inactive or inconclusive;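 further: cells exposed to compound for 16 hours before reading; 0% = DMSO alone and 100% = caspase signal from 100 µM tamoxifen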)
Procedure, shortened: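 HepG2 cells (1500/well) in complete medium were treated with compounds for 16 hr at 37 °C. Caspase-3/7 activity was then read as luminescence from peptide-aminoluciferin cleavage. AC50 came from Hill fits, normalized to DMSO and 100 uM tamoxifen.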

[14] = Cellular Toxicity (caspase-3) Jurkat (AID 655; active means well fitted curve in the direction sought with a large enough effect; an effect the other way counts as inactive or inconclusive;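 further: cells exposed to compound for 16 h at 37 °C before reading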)
Procedure, shortened: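 Jurkat cells (5000/well) in complete medium exposed 16 h at 37 C; caspase-3/7 activity read by Caspase-Glo luminescence after 20 min at room temperature. Normalized to DMSO and 100 uM tamoxifen; AC50 from Hill fits.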

[15] = Cellular Toxicity (caspase-3) HUV-EC-C (AID 656; active means well fitted curve in the direction sought with a large enough effect; an effect the other way counts as inactive or inconclusive;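 further: 0% = DMSO basal and 100% = 100 µM tamoxifen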)
Procedure, shortened: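 HUV-EC-C cells (1000/well) in complete medium, compound-treated 16 h at 37 °C; caspase-3/7 activity read by Caspase-Glo 3/7 luminescence. Normalized to DMSO (basal) and 100 uM tamoxifen (100%); AC50 from Hill-equation concentration-response fits.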

[16] = Cellular Toxicity (caspase-3) SHSY5Y (AID 657; active means well fitted curve in the direction sought with a large enough effect; an effect the other way counts as inactive or inconclusive)
Procedure, shortened: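 SH-SY5Y human neuroblastoma cells, 1500/well, exposed to compound for 16 hours at 37 °C in complete medium. Caspase-3/7 activity read by Caspase-Glo luminescence after 1 hr at room temperature, normalized to DMSO and 10 uM staurosporine; AC50 from Hill fit.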

[17] = Cellular Toxicity (caspase-3) BJ (AID 658; active means well fitted curve in the direction sought with a large enough effect; an effect the other way counts as inactive or inconclusive;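 further: 0% = DMSO basal and 100% = 10 µM staurosporine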)
Procedure, shortened: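 Luminescent aminoluciferin-substrate cleavage reports caspase 3/7 activity in normal human BJ fibroblasts after 16 hr compound exposure at 37 °C. Normalized to DMSO (basal) and 10 uM staurosporine (100%); AC50 from Hill fit of concentration-response.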

[18] = Cellular Toxicity (caspase-3) Mesangial (AID 660; active means well fitted curve in the direction sought with a large enough effect; an effect the other way counts as inactive or inconclusive;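 further: cells exposed to compound for 16 h before the caspase read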)
Procedure, shortened: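 Human renal glomerular mesangial cells (1000/well) were treated with compounds for 16 h at 37 °C in complete medium, then caspase 3/7 activity was read by Caspase-Glo luminescence. Data were normalized to DMSO and 100 uM tamoxifen; AC50 from Hill fits.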

[19] = Cellular Toxicity (caspase-3) H-4-II-E (AID 663; active means well fitted curve in the direction sought with a large enough effect; an effect the other way counts as inactive or inconclusive;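 further: cells exposed to compound for 16 hr before readout; 0% = DMSO basal and 100% = 100 µM tamoxifen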)
Procedure, shortened: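 Luminescence from caspase-cleaved aminoluciferin substrate, read 20 min after reagent addition, reports caspase 3/7 activation in rat H-4-II-E cells after 16 hr compound exposure. Normalized to DMSO (basal) and 100 uM tamoxifen (100%); AC50 from Hill fits.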

[20] = Cellular Toxicity (caspase-3) Hek293 (AID 664; active means well fitted curve in the direction sought with a large enough effect; an effect the other way counts as inactive or inconclusive;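 further: cells exposed to compound for 16 h at 37 °C before readout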)
Procedure, shortened: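 HEK293 cells were exposed to compounds in complete medium for 16 hr at 37 °C, then caspase-3/7 activity was read by Caspase-Glo 3/7 luminescence after 20 min at room temperature. Data normalized to DMSO and 100 uM tamoxifen; AC50 from Hill fits.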

C=CCc1ccccc1OCC(O)CNC(C)C (stereo unspecified)
inactive: outcome [1]

COc1ccc(CN(CCN(C)C)c2ccccn2)cc1
inactive: outcome [1] | Potency [2] > 46 µM and > 20.6 µM | Potency [3] > 46 µM and > 20.6 µM | Potency [4] | outcome [5] | activity change, negative = cytotoxicity [6] -13.1% | Potency [7] | Potency [8] | Potency [9] | activity change, negative = cytotoxicity [10] 7.61% | Potency [11] | Potency [12] | outcome [13] | Potency [14] | outcome [15] | outcome [16] | outcome [17] | outcome [18] | outcome [19] | outcome [20]

Cc1nc2c([nH]1)c(=O)n(C)c(=O)n2Cc1ccco1
inactive: outcome [1] | Potency [2] > 46 µM | Potency [3] > 46 µM | Potency [4] | Potency [12]

CN(C)CC/C=C1\c2ccccc2COc2ccccc21
inactive: outcome [1] | Potency [2] > 46 µM and > 20.6 µM | Potency [3] > 46 µM and > 20.6 µM | Potency [4] | Potency [12]

CCn1nc(C(=O)O)c(=O)c2cc3c(cc21)OCO3
inactive: outcome [1] | Potency [2] > 46 µM and > 20.6 µM | Potency [3] > 46 µM and > 20.6 µM | Potency [4] | Potency [12]

CC(=O)Nc1nnc(S(N)(=O)=O)s1
inactive: outcome [1] | Potency [2] > 46 µM and > 20.6 µM | Potency [3] > 46 µM and > 20.6 µM | Potency [4] | Potency [12]

Brc1c(NC2=NCCN2)ccc2nccnc12
inactive: outcome [1] | Potency [2] > 46 µM and > 20.6 µM | Potency [3] > 46 µM | Potency [4] | Potency [12]

O=C1NCN(c2ccccc2)C12CCN(CCCC(c1ccc(F)cc1)c1ccc(F)cc1)CC2
inactive: outcome [1] | Potency [2] > 46 µM and > 20.6 µM | Potency [3] > 46 µM and > 20.6 µM | Potency [4] | Potency [12]

C#CCN(C)CCCOc1ccc(Cl)cc1Cl
inactive: outcome [1] | Potency [2] > 46 µM and > 20.6 µM | Potency [3] > 46 µM and > 20.6 µM | Potency [4] | Potency [12]

CC1=NS(=O)(=O)c2cc(Cl)ccc2N1
inactive: outcome [1] | Potency [2] > 46 µM and > 20.6 µM | Potency [3] > 46 µM and > 20.6 µM | Potency [4] | Potency [12]

CCN(CC)CCNC(=O)c1cc(S(C)(=O)=O)ccc1OC
inactive: outcome [1] | Potency [2] > 46 µM and > 20.6 µM | Potency [3] > 46 µM and > 20.6 µM | Potency [4] | Potency [12]

c1cnc(N2CCN(Cc3ccc4c(c3)OCO4)CC2)nc1
inactive: outcome [1] | Potency [2] > 46 µM and > 20.6 µM | Potency [3] > 46 µM and > 20.6 µM | Potency [4] | Potency [12]

CN(C(=O)CCCOc1ccc2[nH]c(=O)ccc2c1)C1CCCCC1
inactive: outcome [1] | Potency [2] > 46 µM | Potency [3] > 46 µM | Potency [4] | Potency [12]

CC(C)[N+](C)(CCOC(=O)C1c2ccccc2Oc2ccccc21)C(C)C
inactive: outcome [1] | Potency [2] > 46 µM and > 20.6 µM | Potency [3] > 46 µM and > 20.6 µM | Potency [4] | Potency [12]

CCC(=O)c1ccc2c(c1)N(CCCN(C)C)c1ccccc1S2
inactive: outcome [1] | Potency [2] > 46 µM | Potency [3] > 46 µM | Potency [4] | Potency [12]

CN(C)CCCN1c2ccccc2Sc2ccc(C(F)(F)F)cc21
inactive: outcome [1] | Potency [2] > 46 µM and > 20.6 µM | Potency [3] > 46 µM and > 20.6 µM | Potency [4] | Potency [12]

CC(=O)Oc1cc(C(C)C)c(OCCN(C)C)cc1C
inactive: outcome [1] | Potency [2] > 46 µM and > 20.6 µM | Potency [3] > 46 µM and > 20.6 µM | Potency [4] | Potency [12]

CCO/C([O-])=N/c1c[n+](N2CCOCC2)no1
inactive: outcome [1] | Potency [2] > 46 µM and > 20.6 µM | Potency [3] > 46 µM and > 20.6 µM | Potency [4] | Potency [12]

CC(C)(Oc1ccc(CCNC(=O)c2ccc(Cl)cc2)cc1)C(=O)O
inactive: outcome [1] | Potency [2] > 20.6 µM | Potency [3] > 20.6 µM | Potency [4] | Potency [12]

COCC(=O)O[C@]1(CCN(C)CCCc2nc3ccccc3[nH]2)CCc2cc(F)ccc2[C@@H]1C(C)C
inactive: outcome [1] | Potency [2] > 46 µM | Potency [3] > 46 µM | Potency [4] | Potency [12]

c1cc(CN2CCCCC2)cc(OCCCNc2nc3ccccc3s2)c1
inactive: outcome [1] | Potency [2] > 46 µM | Potency [3] > 46 µM | Potency [4] | Potency [12]

CCNC(=O)N1CCN(CCCC(c2ccc(F)cc2)c2ccc(F)cc2)CC1
inactive: outcome [1] | Potency [2] > 46 µM | Potency [3] > 46 µM | Potency [4] | Potency [12]
